# Source: PubChem BioAssay (NCATS)
# “And” between values parts separate entries of the source, which are not always exact repeats. Identical values can stand only once. Results filed as inconclusive are left out. The source made the active and inactive calls. Calls follow the shape of the dose curve; as a rule, active = well fitted curve in the direction sought with a large enough effect; inconclusive = small, poorly fitted or top-dose-only effect, or another doubt; inactive = no such curve, though single readings can be large; an effect the other way counts as inactive or inconclusive.
# Columns and labels:
# [1] = biological target: Cytochrome P450 3A4 (Homo sapiens) (UniProt P08684); experiment: qHTS Assay for Inhibitors and Substrates of Cytochrome P450 3A4 (AID 884); conditions: recombinant CYP3A4, Luciferin-PPXE luminescence; series mostly up to 57.1 µM; also: nearly all actives have a fitted effect of over 50% in size; also: potency is read from the fitted curve at half-maximal effect
# Cytochrome P450 3A4 (Homo sapiens), sequence (P08684 whole entry, looked up): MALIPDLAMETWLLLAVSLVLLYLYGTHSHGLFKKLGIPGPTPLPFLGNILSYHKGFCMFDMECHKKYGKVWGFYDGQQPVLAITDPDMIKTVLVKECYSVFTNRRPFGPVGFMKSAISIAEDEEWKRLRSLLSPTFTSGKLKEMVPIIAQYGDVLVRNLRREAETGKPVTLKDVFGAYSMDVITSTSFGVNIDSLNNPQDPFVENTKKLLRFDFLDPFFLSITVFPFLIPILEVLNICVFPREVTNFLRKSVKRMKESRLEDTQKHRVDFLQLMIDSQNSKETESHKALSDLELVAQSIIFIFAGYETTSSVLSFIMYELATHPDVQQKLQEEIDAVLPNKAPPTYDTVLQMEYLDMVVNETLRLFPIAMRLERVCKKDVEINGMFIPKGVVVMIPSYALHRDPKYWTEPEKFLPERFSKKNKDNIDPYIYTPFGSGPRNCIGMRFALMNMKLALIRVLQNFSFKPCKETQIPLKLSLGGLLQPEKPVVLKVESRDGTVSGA
# Method in brief: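 20 nM human CYP3A4 with 25 uM Luciferin-PPXE (at KM) in 200 mM KPO4, preincubated 10 min with compound; NADPH regeneration started a 60 min RT reaction. Luciferin detected by luminescence, normalized to 57 uM ketoconazole as full inhibition.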
# [2] = biological target: Cytochrome P450 3A4 (Homo sapiens) (UniProt P08684); experiment: qHTS Assay for Activators of Cytochrome P450 3A4 (AID 885); conditions: recombinant CYP3A4, Luciferin-PPXE luminescence, 60 min; series mostly up to 57.1 µM; also: nearly all actives have a fitted effect of over 65% in size
# Method in brief: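 20nM CYP3A4 + 25uM Luciferin-PPXE (=KM), 200mM KPO4; cpd 10 min RT; NADPH regen, 60 min RT; stop w/ detection buffer, 20 min; luminescence. Normalized to 57 uM ketoconazole.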
Compound,Potency [1],Potency [2],"activity change, positive = activation [2]"
Cn1c(=O)c(C(=O)COC(=O)c2cc(C(F)(F)F)nc3ccccc23)c(N)n(Cc2ccccc2)c1=O,inactive,–,–
COC(=O)[C@@H]1C[C@@]2(O)[C@H](O)[C@H](O)[C@H](O)C[C@H]2N1CC1CCCCC1,inactive,–,–
O=C(O)c1cc(C(F)(F)F)nc2ccccc12,inactive,–,–
OB(O)c1cc2ccccc2s1,inactive,–,–
CC(C)Cn1c(N)c(C(=O)COC(=O)c2cc(C(F)(F)F)nc3ccccc23)c(=O)n(C)c1=O,inactive,–,–
Cn1c(=O)c(C(=O)COC(=O)c2cc(-c3ccccc3)nc3ccccc23)c(N)n(Cc2ccccc2)c1=O,inactive,–,–
COC(=O)c1ccc(C23CC4(C2)[C@H](CN(Cc2ccc(-c5ccccc5)cc2)[C@@H]4c2ccccc2)C3c2ccc(C(F)(F)F)cc2)cc1 (some centres not stated),inactive,–,–
CN(C)/C=N/c1cc(=O)n(C)c(=O)n1Cc1ccccc1,inactive,–,–
CCC1=C2CC[C@H]3C(=O)NC(=O)[C@H]3[C@H]2[C@@]2(C)C(=NCCOC)OC(=O)N2C1=O,inactive,–,–
CCC1=C(OC(=O)N(CC)CC)N2C(=O)OC(=NCc3ccccc3)[C@]2(C)[C@H]2C1=CC[C@H]1C(=O)NC(=O)[C@H]12,5.01 µM (active),inactive,–
COC(=O)c1ccc(C23CC4(C2)[C@H](CN(CC2CCCCC2)[C@@H]4c2ccccc2)C3c2ccccc2)cc1 (some centres not stated),25.1 µM (active),inactive,–
COC(=O)[C@H]1C[C@H]2CC[C@H](O)C[C@H]2N1Cc1c(F)cccc1Cl,12.6 µM (active),inactive,–
COC(=O)C/C=C\[C@@H](C)[C@@H](/C=N\OC[C@@H](O)[C@H]1O[C@H]2OC(C)(C)O[C@H]2[C@@H]1O)NS(=O)(=O)c1ccc(C)cc1,3.98 µM (active),–,-61% [at 11.4 µM] (inactive)
Cc1ccc(S(=O)(=O)N[C@H]2COC(=O)CC=C[C@@H](C)[C@H]3C=C[C@H](O)[C@@H](COC(=O)CC=C[C@H]2C)O3)cc1,3.16 µM (active),–,-86.3% [at 11.4 µM] (inactive)
COC(=O)c1cccc(C23CC4(C2)[C@H](CN(C)[C@@H]4c2ccccc2)C3c2ccc(C(F)(F)F)cc2)c1 (some centres not stated),12.6 µM (active),inactive,–
COC(=O)c1ccc(C(NC(=O)OCc2ccccc2)/C(C)=C/[C@@H](C)C(=O)NCc2nc3ccccc3s2)cc1 (some centres not stated),3.98 µM (active),inactive,–
COC(=O)c1ccc(C23CC4(C2)[C@H](CN(CC2CCCCC2)[C@@H]4c2ccccc2)C3c2ccc(Cl)nc2)cc1 (some centres not stated),25.1 µM (active),inactive,–
CCOC(=O)N/N=C1/C[C@@H](O)[C@@H](O)[C@@H]2[C@@H]3C(=O)N(Cc4ccc5c(c4)OCO5)C(=O)[C@H]3CC[C@@H]12,3.98 µM (active),–,-82.5% [at 11.4 µM] (inactive)
CCCCCCN(C(=O)CCCCCN1C(=O)NC(c2ccc(C(F)(F)F)cc2)C(C(=O)OCc2ccccc2)=C1C)C(C(=O)NCCCC)c1ccc(OCC(=O)OC)c(C(=O)OC)c1 (configuration not stated),3.98 µM (active),inactive,–
C/C(CCN1CCc2nc(-c3ccccc3)c(-c3ccccc3)cc2C1)=N\O[C@@H](C)CN1CCCCc2nc(C)c(C)cc21,3.98 µM (active),–,-84.8% [at 11.4 µM] (inactive)
C[C@@H](c1ccccc1)N1C(=O)[C@H]2[C@H]3[C@H](O)[C@H](O)C/C(=N/OC[C@@H](O)COCc4ccco4)[C@H]3CC[C@@H]2C1=O,3.98 µM (active),–,-66.6% [at 11.4 µM] (inactive)
COC(=O)CNC(=O)[C@@]1(C)C=C[C@@H](Cc2ccccc2)N1C(=O)OC,12.6 µM (active),inactive,–
CC(C)=CCC/C(C)=C/CO/N=C1/C[C@@H](O)[C@@H](O)[C@@H]2[C@@H]3C(=O)N(Cc4ccc5c(c4)OCO5)C(=O)[C@H]3CC[C@@H]12,1.58 µM (active),–,-86.9% [at 11.4 µM] (inactive)
C=CC[C@@H]1C=C[C@@H](O/N=C(/C)CCC(=O)OC[C@@H]2O[C@H](C#Cc3ccccc3)C=C[C@@H]2Oc2ccc(C)cc2)[C@@H](CO)O1,5.01 µM (active),–,-97.7% [at 11.4 µM] (inactive)
O=C1[C@H]2[C@H]3[C@H](O)[C@H](O)C/C(=N/OCc4ccccc4)[C@@H]3CC[C@@H]2C(=O)N1Cc1ccc2c(c1)OCO2,2 µM (active),–,-100% [at 11.4 µM] (inactive)
COC(=O)C/C=C\[C@@H](C)[C@@H](/C=N\O[C@@H](C)c1cn([C@H](CO)Cc2ccccc2)nn1)OC,3.98 µM (active),–,-56.1% [at 11.4 µM] (inactive) and -71.3% [at 11.4 µM] (inactive)
CO[C@H]1COC(=O)[C@H](C)NC(=O)C/C=C\[C@@H](C)[C@@H](NS(=O)(=O)c2ccc(C)cc2)COC(=O)C/C=C\[C@@H]1C,3.98 µM (active),–,-80.3% [at 11.4 µM] (inactive)

Compound,Potency [1],Potency [2],"activity change, positive = activation [2]"
CCC1=C(OC(=O)N(CC)CC)N2C(=O)OC(=NCCc3c[nH]c4ccccc34)[C@]2(Cc2ccccc2)[C@H]2C1=CC[C@H]1C(=O)NC(=O)[C@H]12,2 µM (active),inactive,–
Cn1c(N)c(C(=O)COC(=O)c2cc(-c3ccco3)nc3ccccc23)c(=O)n(Cc2ccccc2)c1=O,10 µM (active),inactive,–
CCCNC(=O)OC[C@H]1O[C@@H](CCO/N=C2/[C@H]3O[C@@H]3[C@@H](O)[C@H]3[C@H]2CCn2c(=O)n(-c4ccccc4)c(=O)n23)C=C[C@@H]1Oc1ccc(OC)cc1,3.16 µM (active),–,-85.3% [at 11.4 µM] (inactive)
C/C(CCN1CCc2nc(-c3ccccc3)c(-c3ccccc3)cc2C1)=N\OC[C@@H](O)COCc1ccco1,3.16 µM (active),–,-86.5% [at 11.4 µM] (inactive)
COCCNC(=O)[C@H](C)/C=C(\c1cccnc1)C(NC(=O)OCc1ccccc1)c1ccc(C(=O)OC)cc1 (some centres not stated),5.01 µM (active),inactive,–
CC(C)=CCC/C(C)=C/CO/N=C1/C[C@@H](O)[C@@H](O)[C@@H]2[C@@H]3C(=O)N(Cc4ccc5c(c4)OCO5)C(=O)[C@H]3CC[C@H]12,1.58 µM (active),–,-115% [at 11.4 µM] (inactive)
CCC1=C2CC[C@H]3C(=O)N(c4ccccc4)C(=O)[C@H]3[C@H]2[C@@]2(C)C(=NCC3CC3)OC(=O)N2C1=O,10 µM (active),inactive,–
COC(=O)c1ccc(C(NC(=O)OCc2ccccc2)/C(=C/[C@@H](C)C(=O)NCCF)c2cccnc2)cc1 (some centres not stated),6.31 µM (active),inactive,–
CCC1=C(OC(=O)N(CC)CC)N2C(=O)OC(=NCC(=O)OC)[C@]2(C)[C@H]2C1=CC[C@H]1C(=O)N(CC)C(=O)[C@H]12,6.31 µM (active),inactive,–
c1ccc(C2[C@H]3CN(CC4CCCCC4)[C@H](c4ccccc4)C34CC2(c2cccnc2)C4)cc1 (some centres not stated),12.6 µM (active),inactive,–
CCC1=C(OC(=O)N(CC)CC)N2C(=O)OC(=NCC3CC3)[C@]2(Cc2ccccc2)[C@H]2C1=CC[C@H]1C(=O)NC(=O)[C@H]12,2 µM (active),inactive,–
C/C(CCN1CCCCc2nc(C)c(C)cc21)=N\O[C@@H](C)CN1CCCCc2nc(C)c(C)cc21,3.98 µM (active),–,-81.7% [at 11.4 µM] (inactive)
CCC1=C2CC[C@H]3C(=O)N(CC)C(=O)[C@H]3[C@H]2[C@@]2(Cc3ccccc3)C(=O)N(CCOC)C(=O)N2C1=O,15.8 µM (active),inactive,–
CCC1=C(OC(=O)N(CC)CC)N2C(=O)OC(=NCC3CC3)[C@]2(C)[C@H]2C1=CC[C@H]1C(=O)N(CC(=O)OC)C(=O)[C@H]12,7.94 µM (active),inactive,–
CCC1=C(OC(=O)N(CC)CC)N2C(=O)OC(=NCCc3c[nH]c4ccccc34)[C@]2(Cc2ccccc2)[C@H]2C1=CC[C@H]1C(=O)N(c3ccccc3)C(=O)[C@H]12,6.31 µM (active),inactive,–
Clc1ccc(C2[C@H]3CN(CC4CCCCC4)[C@H](c4ccccc4)C34CC2(c2cccnc2)C4)cn1 (some centres not stated),3.98 µM (active),inactive,–
CCC1=C(OC(=O)N(CC)CC)N2C(=O)OC(=NCCc3c[nH]c4ccccc34)[C@]2(C)[C@H]2C1=CC[C@H]1C(=O)N(C)C(=O)[C@H]12,1.26 µM (active),inactive,–
CCC1=C(OC(=O)N(CC)CC)N2C(=O)OC(=NCC(=O)OC)[C@]2(Cc2ccccc2)[C@H]2C1=CC[C@H]1C(=O)NC(=O)[C@H]12,6.31 µM (active),inactive,–
Cc1c(C(=O)NC2CCCCC2)sc2nc3ccc(N)cc3n12,1.58 µM (active),inactive,–
CNC1=C(Br)C(=O)c2ccncc2C1=O,1.26 µM (active),inactive,–
COC(=O)c1ccc(C(NC(=O)OCc2ccccc2)/C(C)=C/[C@@H](C)C(=O)NCCc2c[nH]c3ccc(OC)cc23)cc1 (some centres not stated),2 µM (active),inactive,–
COC(=O)[C@@H]1C[C@@H]2CC[C@@H](O)C[C@@H]2N1Cc1ccccc1OS(=O)(=O)c1ccc(C)cc1,2.51 µM (active),inactive,–
C#CCCCO/N=C1/C[C@@H](O)[C@@H](O)[C@@H]2[C@@H]3C(=O)N([C@@H](C)c4ccccc4)C(=O)[C@H]3CC[C@@H]12,3.98 µM (active),–,-86% [at 11.4 µM] (inactive)
CCC1=C2CC[C@H]3C(=O)N(C)C(=O)[C@H]3[C@H]2[C@@]2(Cc3ccccc3)C(=NCCOC)OC(=O)N2C1=O,10 µM (active),inactive,–
CN1C[C@@H]2C(c3ccc(Cl)nc3)C3(c4cccnc4)CC2(C3)[C@H]1c1ccccc1 (some centres not stated),7.94 µM (active),inactive,–
C#CCCCO/N=C1/C[C@@H](O)[C@@H](O)[C@@H]2[C@H]3C(=O)N(c4ccc(F)cc4F)C(=O)[C@@H]3CC[C@H]12,3.98 µM (active),–,-60.2% [at 11.4 µM] (inactive)
